High-throughput results: PubChem, The Scripps Research Institute Molecular Screening Center
Fam108B counter – Fam108B inhibition, counter-screen for RBBP9 inhibitors; recombinant Fam108B, FP-Rh probe fluorescence polarization; inhibition, % at 9.51 µM; 300,000 tested, 0.33% active; AID 1947;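 active means inhibition above the screen mean inhibition plus 3 SD, computed separately per campaign, cut at about 18% in these data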;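 further: inhibitors lower polarization as less probe binds the enzyme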
PAD4 inh – inhibitors of human PAD4; recombinant PAD4, RCA probe fluorescence polarization; inhibition, % at 6.36 µM; 330,000 tested, 0.41% active;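 active means percent inhibition above a cutoff equal to the mean of all tested compounds plus 3 SD, cut at about 15% in these data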
pPAFAH inh – inhibitors of human plasma PAF acetylhydrolase (pPAFAH) | Q13093 | recombinant pPAFAH, FP-rhodamine probe fluorescence polarization | inhibition, % at 3.39 µM | 330,000 tested, 1.5% active | AID 463082;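 active means inhibition above the mean inhibition across the screen plus 3 SD, cut at about 25% in these data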;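 further: inhibitors block binding of the rhodamine activity-based probe so polarization drops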
Target sequence (Q13093 whole entry, looked up): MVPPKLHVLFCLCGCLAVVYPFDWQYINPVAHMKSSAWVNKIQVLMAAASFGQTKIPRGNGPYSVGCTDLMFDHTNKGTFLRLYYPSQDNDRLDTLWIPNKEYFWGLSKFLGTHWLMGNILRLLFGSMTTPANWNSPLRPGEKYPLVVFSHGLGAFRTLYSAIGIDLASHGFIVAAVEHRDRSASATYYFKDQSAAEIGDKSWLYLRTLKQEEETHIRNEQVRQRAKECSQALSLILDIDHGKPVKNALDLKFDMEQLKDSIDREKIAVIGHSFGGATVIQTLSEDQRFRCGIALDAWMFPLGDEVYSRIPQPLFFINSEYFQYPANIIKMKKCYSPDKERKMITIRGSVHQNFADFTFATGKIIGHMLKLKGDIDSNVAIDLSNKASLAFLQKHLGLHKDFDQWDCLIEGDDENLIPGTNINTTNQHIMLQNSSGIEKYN
PME-1 inh – blocks human protein phosphatase methylesterase 1. Q9Y570. recombinant PME-1, FP-Rh probe fluorescence polarization. inhibition, % at 5.9 µM. 320,000 tested, 0.53% active;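 active means inhibition above the campaign mean of all compounds plus 3 SD, cut at about 26% in these data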;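 further: competitive labeling of PME-1 active site by serine hydrolase directed probe; inhibitors block probe labeling so polarization falls and inhibition rises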
GSTO1 inh – GSTO1 inhibition, counter-screen for RBBP9 inhibitors; AID 1974; 300,000 tested, 1.1% active; inhibition, % at 5.96 µM; recombinant GSTO1, activity-based probe fluorescence polarization; P78417;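 active means inhibition above the campaign mean inhibition plus 3 SD, cut at about 35% in these data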
PAD4 confirm – PAD4 (human) inhibition, confirmed; shares compounds with PAD4 inh; recombinant PAD4, RCA probe fluorescence polarization; inhibition, % at 6.36 µM; 1,200 tested, 28% active; AID 488796;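 active means mean inhibition across replicates above the hit cutoff set by the earlier primary screen, cut at about 15% in these data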;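 further: inhibitors block active-site labeling by the probe so polarization falls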
Of the large screens only hits and unclear results are named; the others gave an inactive call (follow-up assays come after a bar, where shown). Shown are actives, neighbours in structure and some others; about 2.3% of the full set was active somewhere.

O=C(CSC1=NCCS1)Nc1nc2ccccc2s1	PAD4 inh 17 | PAD4 confirm inactive
COc1cc(/C=N/Nc2nc3ccccc3[nH]2)ccc1O	none
Cc1cc(-c2nnc(SCC(=O)Nc3ccc(F)c(F)c3)n2N)n[nH]1	PAD4 inh 52 | PAD4 confirm inactive
NC(=O)c1ccsc1NC(=O)COC(=O)c1ccc([N+](=O)[O-])o1	none (no result: Fam108B counter, GSTO1 inh)
CC(C)Cn1c(N2CCN(CC(=O)Nc3ccc(Cl)cc3)CC2)nc2ccccc21	none
O=S(=O)(Nc1nc2ccccc2nc1OCC(F)(F)F)c1cccs1	none
COCC(=O)N1CCC(Oc2ccc(C(=O)N3CCCCCC3)cc2)CC1	none
COc1cc(Cl)c(NC2=CC(=O)C(=O)c3ccccc32)c(OC)c1	PAD4 inh 41 (no result: Fam108B counter, GSTO1 inh) | PAD4 confirm 52
CCN(c1ccccc1)S(=O)(=O)c1ccc(C(=O)NNC(=O)c2ccccc2F)cc1	PAD4 inh 15.6 (no result: Fam108B counter, GSTO1 inh) | PAD4 confirm inactive
Cc1ccc(C)c(NC(=S)c2ccc3ccccc3n2)c1	none
Cc1cccc2c1N(C(=O)CN1C(=O)c3ccccc3C1=O)C(C)(C)c1ssc(=S)c1-2	PAD4 inh 27 | PAD4 confirm 40
CC(=O)Nc1c2c3c(cccc3n(C)c1=O)C(=O)c1ccccc1-2	PAD4 inh 65.4 | PAD4 confirm 30.7
Cc1c(N2C(=O)CSC2c2ccco2)c(=O)n(-c2ccccc2)n1C (stereo unspecified)	none
CN(Cc1ccccc1)C(=O)c1nc2ccccn2c1CN1CCC(N2CCOCC2)CC1	none
CCC(=O)Nc1ccc(SC#N)cc1C	PAD4 inh 40 | PAD4 confirm 42
Cc1ccc(S(=O)(=O)Nc2ccc3c4c(cccc24)CC3)c(C)c1	none
CCN(CC)c1ccc(NC(=O)COc2ccc(C#N)cc2)cc1S(=O)(=O)Nc1ccc(OC)cc1	none
CCOCCCNC(=S)N(CCO)Cc1cc2cc3c(cc2[nH]c1=O)OCCO3	PAD4 inh 23 | PAD4 confirm inactive
COc1ccc(/C=N/Nc2nnc(C)n2N)cc1OC(C)=O	PAD4 inh 44.6 | PAD4 confirm inactive
Cc1nc2c(C(=O)NCCC(C)C)c[nH]n2c(=O)c1Cl	none
COc1cccc(/C=N/Nc2nnc(C)n2N)c1OCc1ccccc1Cl	PAD4 inh 22 | PAD4 confirm inactive
Cc1cccc(-n2c(Cc3cc(=O)[nH]c(=O)[nH]3)nnc2SCC(=O)N2CCc3ccccc32)c1	none
CC(=C/c1ccco1)/C=N/NC(=O)c1nnn(-c2nonc2N)c1CN(C)C	none
COc1cc(N2C(=O)CSC23C(=O)Nc2ccccc23)cc(OC)c1OC (stereo unspecified)	PAD4 inh 15 | PAD4 confirm 16
CCc1nnc(N/N=C/c2ccccc2F)n1N	PAD4 inh 43 | PAD4 confirm inactive
O=c1cc(-c2ccc(Br)cc2)[nH][nH]1	PAD4 inh 56 | PAD4 confirm inactive
Cc1[nH]c(=S)c(C#N)c(-c2ccco2)c1C(=O)N(C)C	PAD4 inh 18.6 | PAD4 confirm inactive
CC(=O)N1CC[n+]2c(-c3ccc(Cl)cc3Cl)csc21	PAD4 inh 16 | PAD4 confirm inactive
CCCCCCC[C@@H](C/C=C/CCC(=O)O)OC	none (no result: Fam108B counter, PME-1 inh, GSTO1 inh)
Cc1ccc(F)c(NC(=S)Nc2cccc3ccccc23)c1	PAD4 inh 18.2 | PAD4 confirm inactive
Cc1ccc(NC(=O)CSc2nnc(-c3cc(C)[nH]n3)n2N)cc1	none
COc1ccc(OC)c(N/C(C)=C/C(=O)c2ccccc2)c1	none
Cc1nc2nc(SCC(=O)O)nn2c(C)c1Cc1ccccc1Cl	none
O=C(CCCCCn1c(=O)[nH]c2ccsc2c1=O)NCc1ccc2c(c1)OCO2	none
CCOC(=O)N1CC=C2C(C#N)=C(N)C(C#N)(C#N)[C@H](c3ccsc3)[C@H]2C1	none
COc1ccc(/C=N/Nc2ncnc(Cl)c2N)cc1OC	none
Cc1sc(NC(=O)CSC2=NCCS2)nc1-c1ccccc1	PAD4 inh 19 | PAD4 confirm 17
CCCCN1CC2=C(C1=O)C(c1ccc(O)cc1)NC(=O)N2C (stereo unspecified)	none
O=c1[nH]nc(-c2ccc(OCc3ccc(Cl)cc3Cl)cc2)o1	PAD4 inh 89 | PAD4 confirm inactive
COc1ccc(N2C(=O)CSC23C(=O)N2CCCc4cccc3c42)cc1 (stereo unspecified)	PAD4 inh 22 | PAD4 confirm 21
